Out of some 64,000 compounds screened, about 1,900 (3%) were called active.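 Rule for the calls: active = fluorescence rise, raw or as B-score row- and column-corrected plate score, outside the 99.7% band of its plate's samples, either direction; inactive = the rest.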 The entries come from a sample that favours actives as a whole.
System: Muscarinic acetylcholine receptor M1
Assay: direct activation of M1 receptor calcium signal – CHO-M1 cells, Fluo-4 calcium, agonist mode, primary screen (AID 626)
Details: Fluo-4 calcium fluorescence, at 10 µM, hits give high values

Compound | B-score
Cn1c(C(=O)N2CCC(C(=O)N3CCC4(CC3)OCCO4)CC2)cc2sccc21 | -0.378 (inactive)
Cc1ccc(P(=S)(c2ccc(C)o2)N2CCOCC2)o1 | 0.695 (inactive)
Cc1cccc(-n2c(C)nc3cc(C(=O)N4CCC5(CC4)OCCO5)ccc32)c1 | -0.0322 (inactive)
O=C(c1cc2nc(-c3ccccc3)cc(-c3ccccc3)n2n1)N1CCC2(CC1)OCCO2 | 6.7 (active)
O=C(c1cc(-c2ccncc2)nc2ccccc12)N1CCC2(CC1)OCCO2 | 0.114 (inactive)
